Bioassay records from PubChem.
Lassa entry inh = qHTS for Inhibitors of binding or entry into cells for Lassa Virus | AID 540256, 2011 | Potency, µM (top dose mostly 37.9 µM), for inactives: at the highest dose activity change, negative = inhibition, most hits filed as inhibitors | Lassa virus pseudotype entry inhibition, cell reporter | 300,000 compounds, 1.2% hits; calls by dose curve; tested in HEK293 cells; further: potency means the concentration at half of the fitted maximal effect; nearly all actives have a fitted effect of over 50% in size
VACV mCherry inh = qHTS for Stage-Specific Inhibitors of Vaccinia Orthopoxvirus: mCherry Reporter Primary qHTS; 310,000 compounds, 0.63% hits; Vaccinia virus mCherry reporter infection, fluorescence; Potency, µM (top dose mostly 36.5 µM), for the others: top-dose activity change, negative = inhibition, most hits filed as inhibitors; calls by dose curve; tested in A549 cells; further: potency means the concentration at half of the fitted maximal effect; nearly all actives have a fitted effect of over 35% in size
MARV entry inh = qHTS for inhibitors of binding or entry into cells for Marburg Virus | Marburg virus pseudotyped entry inhibition, cell reporter | AID 540276, 2011 | 300,000 compounds, 1.8% hits | Potency, µM (titrated, usually from 37.8 µM), for the others: at the top dose activity change, negative = inhibition, hits mostly inhibitors; calls by dose curve; tested in HEK293 cells; further: potency means the concentration at half of the fitted maximal effect
HCV inhibitor = qHTS Assay for Inhibitors of Hepatitis C Virus (HCV); Huh7.5.1 HCVcc-Cre infection, luciferase reporter, 44 h; 340,000 compounds, 3.4% hits; Potency, µM (top dose mostly 41.8 µM), for inactives: top-dose activity change, negative = inhibition, usual class: inhibitors; active means well fitted inhibition curve with a large enough effect; inconclusive means small, poorly fitted or top-dose-only effect, or another doubt; inactive means no such curve, though single readings can be large or run the other way; further: potency means the concentration at half of the fitted maximal effect
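Luciferase read-out (15 sec integration) after a 15 min room-temperature substrate step quantifies HCVcc-Cre infection. Cells, 1,000 per well, had compound added 4 h post-plating, then virus at ~0.5 moi, and were cultured 44 h.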
HCMV inh = qHTS Assay for inhibitors of the human cytomegalovirus (HCMV); AID 1259415, 2018; 410,000 compounds, 4.5% hits; activity change, negative = inhibition, % at 57.5 µM; HFF cells, HCMV-luciferase reporter, 72 h; active compounds read low; in the data active means activity change below about -60%; inconclusive means no clear call, values can overlap the other calls; inactive means above about -39%
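Two compound doses tested in HFFs infected with HCMV-luciferase, MOI 1 PFU/cell, 72 h at 37C. Lysate luminescence read with OneGlo; data normalized against buffer-only and 10uM Salinomycin inhibitor controls.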
VACV Venus inh = qHTS for Stage-Specific Inhibitors of Vaccinia Orthopoxvirus: Venus Reporter Primary qHTS; Vaccinia virus Venus reporter expression, fluorescence; Potency, µM (series often up to 36.5 µM), for the others: at the top dose activity change, negative = inhibition, actives largely listed as inhibitors; 330,000 compounds, 0.46% hits; AID 720580, 2013; calls by dose curve; tested in A549 cells; further: potency means the concentration at half of the fitted maximal effect; nearly all actives have a fitted effect of over 30% in size
Numbers without * were called inactive; i = inactive; ? = inconclusive; nt = no result given; ! = not active in a repeat; [ ] = another dose, or the depositor's remark. Rows were chosen to be rich in hits. Some 7.8% of all compounds tested hit in one or more screens of this group. On the % scale 0 is the no-effect control and ±100 the full control effect.

SMILES	Lassa entry inh	VACV mCherry inh	MARV entry inh	HCV inhibitor	HCMV inh	VACV Venus inh
COc1ccc(C(=O)Nc2ccc(Nc3ccccc3)cc2)cc1[N+](=O)[O-]	nt	nt	nt	11µM*	-18	nt
CCOc1ccc(NC(=O)c2cc(=O)c3ccc(C)c(C)c3o2)cc1	-13%[46.1 µM]	-15%	0%[46.1 µM]	nt	0	-24%
O=C(NCc1ccco1)c1ccc(Cn2c(=O)c3sccc3n(Cc3cccc(F)c3)c2=O)cc1	nt	11%	-1%	?	-61*	-6%
N#Cc1ccc(-c2nc3ccc(Cl)cn3c2Cc2ccccc2)cc1	nt	24%	nt	nt	-5	5%
O=C(Nc1ccc(-c2csc(Nc3cccc(C(F)(F)F)c3)n2)cc1)c1cc([N+](=O)[O-])cc(C(F)(F)F)c1	nt	-29%	nt	?	-78*	?
CCN(CC)CCNc1nc(-c2cccs2)c(CC(=O)O)s1	14%	i	?	14%	-87*	-12%
O=C(CCCSc1nc(-c2ccco2)cc(C(F)(F)F)n1)Nc1ccc2c(c1)OCO2	-6%	nt	-3%	4µM*	-26	?
CCCC(=O)N1CC2(C1)CN(C(=O)CN1CCOCC1)[C@H](CO)c1c2c2ccc(OC)cc2n1C	nt	nt	nt	nt	1	nt
CC12CCC3C(CCC4(O)CC(O)CCC34C=NO)C1(O)CCC2C1=COC(=O)C1 (stereo unspecified)	0.25µM*	32µM*	0.18µM*	2µM*	-98*	0.4µM*
CC(=O)Nc1ccc(NC(=O)c2sc(-c3ccccc3)nc2C)cc1	?	-13%	?	?	-26	-8%
C=CCOc1ccc(CNc2nccs2)cc1OCC	-5%	nt	14%	?	-64*	-20%
CCCc1ccc(Oc2cn[nH]c2-c2ccc(O)c(C)c2O)cc1	-24%	-11%	?	13µM*	-61*	-30%
Cc1cc(-c2ccccc2)n2ncc(-c3ccccc3)c2n1	?	i	3.7µM*	?	-60*	-26%
O=C(NCc1ccc(F)c(F)c1)c1cnc(N2CCN(Cc3ccccc3)C2=O)s1	nt	nt	nt	nt	-32	nt
CN(C)C(=O)C#Cc1ccccc1	?	-17%	-7%	8%	-4	-10%
O=C1CCC(C(=O)OCC(=O)Nc2ccc(Cl)cc2C(F)(F)F)=NN1	nt	nt	nt	8%	-19	nt
COCc1cc(C)n(CC(=O)Nc2cccc(C(C)=O)c2)c(=O)c1C#N	-1%[46.1 µM]	-5%	?	nt	0	4%
COc1cccc(NS(=O)(=O)c2c(C)n(C)c(=O)n(C)c2=O)c1	nt	3%	nt	14%	-70*	-1%
Cc1oc(-c2cccc(Cl)c2)nc1CN1CCC(C(=O)NCCCN2CCN(c3ccccc3F)CC2)CC1	-9%[46.1 µM]	-28%	17%[46.1 µM]	nt	-22	-29%
CN1OC(C)(CC(=O)NCc2ccccc2)N=C1c1ccccc1 (stereo unspecified)	nt	nt	nt	nt	-8	nt
Fc1ccc(CSc2ncnc3sc4c(c23)CCCC4)cc1	-11%	nt	-18%	11µM*	72	nt
OC(COc1ccc(Cl)cc1)CN1C2=NCCCN2c2ccccc21 (stereo unspecified)	-9%	nt	?	13µM*	12	-44%
CCCCCOc1ccc(NS(C)(=O)=O)cc1	9%	-2%	23%	1%	125	-7%
O=C(Nc1ccc(F)cc1)N1CCCN(c2ccc(C(F)(F)F)cn2)CC1	-12%[46.1 µM]	i	?	?	-62*	-18%
CCN1/C(=C/C(C)=C/c2sc3ccccc3[n+]2CC)Sc2ccccc21	1.1µM*	i	1.6µM*	1µM*	-100*	i
SMILES	Lassa entry inh	VACV mCherry inh	MARV entry inh	HCV inhibitor	HCMV inh	VACV Venus inh
O=C(NCc1cccnc1)Nc1cccc(NC(=O)NCc2cccnc2)c1	-1%	nt	2%	-2%	11	nt
COc1cccc(CNc2ncnc3onc(-c4ccc(F)cc4)c23)c1	4%[46.1 µM]	-12%	nt	nt	-16	-14%
COc1ccc(-c2csc3ncnc(N4CCN(c5ccccc5[N+](=O)[O-])CC4)c23)cc1	?	-4%	?	16µM*	nt	-18%
Cc1sc(NC(=O)C2c3ccccc3Oc3ccccc32)c(C(=O)OC(C)C)c1C	4%[46.1 µM]	-6%	1%[46.1 µM]	nt	26	0%
CSC(=S)NN=C(C)c1cccc(C)n1	?	?	5µM*	4µM*	-80*	?
Cc1cccc2sc(NNC(=O)c3ccc(S(=O)(=O)N4CCCC(C)C4)cc3)nc12 (stereo unspecified)	?	?	?	2.8µM*	-72*	?
CCCNC(=O)C1Cc2cc(S(=O)(=O)N3CCCCCC3)ccc2N1C(C)=O (stereo unspecified)	-14%[46.1 µM]	-3%	nt	nt	0	-1%
Cc1ccc(-c2nc(P(=O)(c3ccccc3)c3ccccc3)c(N3CCOCC3)o2)cc1	?	nt	10µM*	?	-7	nt
COC(=O)c1ccccc1NC(=O)C1=C(C)C(=O)OC12CCC(C)CC2 (stereo unspecified)	1%[46.1 µM]	-6%	5%[46.1 µM]	nt	-30	-5%
O=C(Nc1ccc(Cl)cc1)N1CCN(c2ccc3nnc(-c4ccc(F)cc4)n3n2)CC1	?	?	?	?	-63*!	11µM*
O=C1CC(c2ccccc2)NC(=O)N1 (stereo unspecified)	-3%	nt	-3%	11%	-99*	-7%
COc1ccc(-c2cn3cc(C)ccc3n2)cc1Br	?	-27%	14µM*	?	194	-21%
CCOc1ccc(CNS(=O)(=O)c2c(C(=O)N3CCCCCC3)c(C)n(C)c2C)cc1OC	-3%[46.1 µM]	-10%	nt	nt	-12	-3%
CCN1CCN(c2ccc(NC(=O)c3ccc(Cl)c(S(=O)(=O)N4CCCC4)c3)cc2)CC1	?	0%	?	18µM*	-22	-19%
Cc1csc2ncnc(NNC(=O)c3ccc(Cl)cc3)c12	?	-28%	?	7.9µM*	-38	-5%
COc1ccc(-c2cn3cccnc3n2)cc1NC(=O)C(C)Oc1ccccc1 (stereo unspecified)	?	?	?	22µM*	-24	-16%
COc1ccc2cc(C(=O)Nc3ccccc3)sc(=O)c2c1OC	2%	0%	11%	?	-32	-15%
